Rows were chosen to be rich in hits. Some 2.9% of all compounds tested hit in one or more screens of this group.
Mcl1 Noxa PPI = Mcl-1/Noxa interaction inhibition; hit rate 1.5% among 220,000; TR-FRET Mcl-1/Noxa peptide binding, 2 h; inhibition, % at 21.7 µM; Q07820; AID 1022;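 active means compounds that cut the protein-peptide binding signal by more than 50% relative to plate controls in a single-dose test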;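 further: His-tagged Mcl-1 with rhodamine Noxa BH3 peptide and terbium anti-His antibody; 0% = Mcl-1 plus Noxa peptide wells and 100% = peptide-only wells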
Target sequence (Q07820 whole entry, looked up): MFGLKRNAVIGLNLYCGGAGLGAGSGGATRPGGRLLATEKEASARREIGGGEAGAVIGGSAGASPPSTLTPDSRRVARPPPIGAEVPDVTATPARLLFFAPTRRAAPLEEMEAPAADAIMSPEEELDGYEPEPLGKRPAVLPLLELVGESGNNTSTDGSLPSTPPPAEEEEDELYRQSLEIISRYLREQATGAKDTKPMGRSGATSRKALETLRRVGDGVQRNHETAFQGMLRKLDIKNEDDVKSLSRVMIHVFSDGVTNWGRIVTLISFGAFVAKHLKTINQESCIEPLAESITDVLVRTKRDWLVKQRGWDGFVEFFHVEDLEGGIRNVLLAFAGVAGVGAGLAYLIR
Pf gametocyte = inhibitors of late stage P. falciparum gametocyte viability. P. falciparum stage V gametocytes, ATP luminescence, 24 h. inhibition, % at 10.9 µM. hit rate 0.065% among 150,000. AID 743093;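 active means inhibition above the mean plus 3 SD of compounds within the control limits, set per campaign, cut at about 38% in these data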;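 further: 0% = DMSO wells and 100% = medium only without gametocytes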
Bim-Mcl-1 = inhibitors of Bim-Mcl-1 interaction, human | Bead-based flow cytometry, Bim peptide-Mcl-1 binding | hit rate 0.1% among 190,000 | AID 1009 | Q07820 | inhibition, % at 10 µM; in the data active means inhibition above about 40%;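 further: 0% = no compound tracer wells and 100% = peptide blocker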
14-3-3 Bad PPI = disrupts binding of bovine 14-3-3 zeta to phospho-Bad peptide | AID 781 | inhibition, % at 21.7 µM | hit rate 0.71% among 220,000 | TR-FRET 14-3-3zeta/Dy647-pBad peptide displacement, 1 h | P63103;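 active means inhibition above about 70%, limit read from the data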;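 further: 0% = full 14-3-3 plus peptide FRET controls and 100% = background without 14-3-3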
Target sequence (P63103 whole entry, looked up): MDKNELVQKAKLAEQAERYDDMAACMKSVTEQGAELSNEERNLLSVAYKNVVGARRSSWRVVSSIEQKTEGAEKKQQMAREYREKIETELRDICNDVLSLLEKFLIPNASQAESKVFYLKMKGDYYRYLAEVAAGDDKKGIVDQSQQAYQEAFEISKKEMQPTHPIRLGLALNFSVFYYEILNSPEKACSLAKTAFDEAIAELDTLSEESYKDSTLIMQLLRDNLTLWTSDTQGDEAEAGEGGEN
Hck-Nef inh = human Hck-Nef kinase inhibition | hit rate 0.68% among 220,000 | P08631 | inhibition, % at 20 µM | AID 463187 | Recombinant Hck-YEEI plus Nef, Z-Lyte FRET kinase assay;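 active means Hck-Nef kinase inhibition above about 50%, limit read from the data; inactive means inhibition below that limit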;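 further: 0% = DMSO with Hck plus Nef and 100% = Hck alone without Nef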
Mcl1 Bid PPI = disrupts binding of human Mcl-1 to Bid peptide; Q07820; TR-FRET Mcl-1/Bid-Dy647 peptide binding, 1536-well; inhibition, % at 21.7 µM; hit rate 0.97% among 220,000; AID 1021;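 active means compounds that cut the binding signal by more than half at the single screening dose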;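 further: His-tagged Mcl-1 with europium anti-His antibody binding Bid BH3 peptide; 0% = Mcl-1 plus peptide wells and 100% = peptide-only wells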
* = called active by the depositor; [ ] = remark or other dose.

Results for O=S(=O)(Nc1ccc(Cl)cc1)c1ccc2c(c1)CCO2 ?
Mcl1 Noxa PPI: 3; Pf gametocyte: 12; 14-3-3 Bad PPI: 98*; Hck-Nef inh: -14; Mcl1 Bid PPI: 16

How did CCOc1ccc([C@@H]2CC=C(C(=O)O)[C@H](c3ccc(F)cc3)N2S(=O)(=O)c2ccc(C)cc2)cc1 do in these assays?
Pf gametocyte: 20

How did C=CCSC1=N/C(=C\c2cc(OCC)c(OC(C)=O)c([N+](=O)[O-])c2)C(=O)S1 do in these assays?
Mcl1 Noxa PPI: 9; Pf gametocyte: -9; Bim-Mcl-1: -1; 14-3-3 Bad PPI: 9; Hck-Nef inh: 84*; Mcl1 Bid PPI: -80

How did Cc1ccc(Nc2nnc(C)c(=O)[nH]2)cc1 do in these assays?
Mcl1 Noxa PPI: 3; Bim-Mcl-1: 1; 14-3-3 Bad PPI: -8; Hck-Nef inh: -9; Mcl1 Bid PPI: -9

Results for N#Cc1cc2c(=O)n3ccccc3nc2n(-c2ccc(Cl)cc2)c1=O ?
Mcl1 Noxa PPI: -2; Pf gametocyte: 21; Bim-Mcl-1: 0; 14-3-3 Bad PPI: -2; Hck-Nef inh: 173*; Mcl1 Bid PPI: -23

How did CCOC(=O)C1=C(O)/C(=C\c2ccc(CNC(=O)C(=O)Nc3ccccc3)o2)N=C1C do in these assays?
Mcl1 Noxa PPI: 96*; Bim-Mcl-1: -1; 14-3-3 Bad PPI: 1; Hck-Nef inh: 10; Mcl1 Bid PPI: 40

Results for NC(=O)C(=CNc1nc(-c2ccc(Cl)c(Cl)c2)cs1)C(N)=O ?
Mcl1 Noxa PPI: 73*; 14-3-3 Bad PPI: 26; Hck-Nef inh: 2; Mcl1 Bid PPI: -35

What do the screens show for `Cc1sc2nc3c4ccccc4c(NCc4ccco4)nn3c(=O)c2c1C`?
Mcl1 Noxa PPI: 67*; Bim-Mcl-1: 10; 14-3-3 Bad PPI: 5; Hck-Nef inh: 25; Mcl1 Bid PPI: -1

Results for CCCCC1(C(=O)OCC)CC(CN2CCOCC2)OC1=O (centres undefined) ?
Mcl1 Noxa PPI: 11; Pf gametocyte: -29; Bim-Mcl-1: -2; 14-3-3 Bad PPI: 4; Mcl1 Bid PPI: -11

How did COc1cc(C(c2nnnn2C(C)(C)C)N2CCN(c3nc4ccccc4s3)CC2)ccc1O (centres undefined) do in these assays?
Mcl1 Noxa PPI: 73*; Pf gametocyte: 14; Bim-Mcl-1: 10; 14-3-3 Bad PPI: -10; Hck-Nef inh: -1; Mcl1 Bid PPI: 4

Results for CSc1nc(-c2cccs2)c(C#N)c(=O)[nH]1 ?
Mcl1 Noxa PPI: 8; Pf gametocyte: 21; 14-3-3 Bad PPI: -4; Hck-Nef inh: 8; Mcl1 Bid PPI: -5

How did Cc1cc(=O)[nH]c2c(N=Nc3ccc(O)cc3)c(N)nn12 do in these assays?
Mcl1 Noxa PPI: 57*; Pf gametocyte: 5; Bim-Mcl-1: 21; 14-3-3 Bad PPI: -11; Hck-Nef inh: -2; Mcl1 Bid PPI: -37

How did CCCS(=O)(=O)N1CCN(CC2CC3C=CC2C3)CC1 (centres undefined) do in these assays?
Mcl1 Noxa PPI: 18; Pf gametocyte: 8; Bim-Mcl-1: 2; 14-3-3 Bad PPI: 72*; Hck-Nef inh: 1; Mcl1 Bid PPI: -8

Results for O=C(N/N=C/c1ccncc1)c1cc2c(ccc3ccccc32)o1 ?
Mcl1 Noxa PPI: 22; Bim-Mcl-1: -5; Hck-Nef inh: 0; Mcl1 Bid PPI: 10

What do the screens show for `Cc1cc(C)n2nc(SCC(=O)c3c(N)n(CC(C)C)c(=O)n(C)c3=O)nc2n1`?
Mcl1 Noxa PPI: 4; Pf gametocyte: -8; Bim-Mcl-1: -2; 14-3-3 Bad PPI: -16; Hck-Nef inh: 20; Mcl1 Bid PPI: -6

Results for Nc1nnc(CC(=O)N/N=C/c2cc([N+](=O)[O-])cc(Br)c2O)s1 ?
Mcl1 Noxa PPI: 56*; Pf gametocyte: 6; Bim-Mcl-1: 1; 14-3-3 Bad PPI: 8; Hck-Nef inh: 21; Mcl1 Bid PPI: -56

Results for CSc1nsc(/C=C/Nc2ccc(C(=O)O)cc2)c1C#N ?
Mcl1 Noxa PPI: 22; Pf gametocyte: 9; Bim-Mcl-1: 0; 14-3-3 Bad PPI: -4; Hck-Nef inh: 21; Mcl1 Bid PPI: -43

How did NNC(=O)c1cc2c(ccc3ccccc32)o1 do in these assays?
Mcl1 Noxa PPI: 14; Bim-Mcl-1: -4; 14-3-3 Bad PPI: -9; Hck-Nef inh: 36; Mcl1 Bid PPI: -27

What do the screens show for `COc1ccccc1-c1nn2c(-c3ccco3)nnc2s1`?
Mcl1 Noxa PPI: 46; Bim-Mcl-1: 1; 14-3-3 Bad PPI: 89*; Hck-Nef inh: 3; Mcl1 Bid PPI: -3

Results for O=C(NCC1CCCO1)c1cc([N+](=O)[O-])ccc1Cl (centres undefined) ?
Mcl1 Noxa PPI: 9; Pf gametocyte: -11; Bim-Mcl-1: -1; 14-3-3 Bad PPI: -18; Hck-Nef inh: 24; Mcl1 Bid PPI: 94*

How did Cc1ccc(-c2ccc(/C=N/NC(=S)Nc3ccccc3)o2)cc1[N+](=O)[O-] do in these assays?
Mcl1 Noxa PPI: -33; Bim-Mcl-1: -3; 14-3-3 Bad PPI: -3; Hck-Nef inh: 3; Mcl1 Bid PPI: -121

What do the screens show for `COc1ccc(C(=O)Nc2cc(C)on2)cc1S(=O)(=O)N1CC(c2ccccc2)CC1=O` (centres undefined)?
Mcl1 Noxa PPI: 11; Pf gametocyte: 0; Bim-Mcl-1: -4; 14-3-3 Bad PPI: 90*; Hck-Nef inh: 2; Mcl1 Bid PPI: -28

Results for Nc1nnc(CC(=O)N/N=C/c2cccc(OCCOc3ccccc3)c2)s1 ?
Mcl1 Noxa PPI: -6; Pf gametocyte: -24; Bim-Mcl-1: 0; 14-3-3 Bad PPI: 11; Hck-Nef inh: 0; Mcl1 Bid PPI: 51*

Results for Cc1ccc[n+](-c2nc3ccccc3nc2C(=C=[N-])C#N)c1 ?
Mcl1 Noxa PPI: -1; Pf gametocyte: -11; Bim-Mcl-1: 0; 14-3-3 Bad PPI: -5; Hck-Nef inh: 3; Mcl1 Bid PPI: -47

How did Nc1nc(NCc2ccco2)nc(N2CCOCC2)c1[N+](=O)[O-] do in these assays?
Mcl1 Noxa PPI: 0; Pf gametocyte: 4; 14-3-3 Bad PPI: -1; Hck-Nef inh: 11; Mcl1 Bid PPI: -35

Results for Cc1ccc(S(=O)(=O)N2CCN(C(=O)CSc3nnc(C)c(=O)[nH]3)CC2)cc1 ?
Mcl1 Noxa PPI: 13; Bim-Mcl-1: -2; 14-3-3 Bad PPI: -10; Hck-Nef inh: 0; Mcl1 Bid PPI: -39

How did CCOc1ccc(S(=O)(=O)Nc2cc(OC)ccc2OC)cc1 do in these assays?
Mcl1 Noxa PPI: -10; Bim-Mcl-1: -1; 14-3-3 Bad PPI: -7; Hck-Nef inh: -21; Mcl1 Bid PPI: -29

Results for COc1cc(C2Nc3cccc4cccc(c34)N2)ccc1OC(C)=O ?
Mcl1 Noxa PPI: 69*; Bim-Mcl-1: 12; 14-3-3 Bad PPI: -5; Hck-Nef inh: 5; Mcl1 Bid PPI: -1

Results for O=C(NNC(=O)c1ccccc1Cl)c1ccco1 ?
Mcl1 Noxa PPI: 4; Pf gametocyte: 13; 14-3-3 Bad PPI: -3; Hck-Nef inh: 16; Mcl1 Bid PPI: -9
